# According to paper PMC5540273 (PLoS ONE, 2017):
# How the values were obtained:
# Conditions in all cases: concentration: 1 μM, replicates: in singlicate; n = 1
# [1] = system: MAP4K2
# [2] = system: MAP4K3
# [3] = system: MAP4K4
# [4] = system: MAP4K5
# [5] = system: MAPKAPK2
# [6] = system: MAPKAPK5
# [7] = system: MARK1
# [8] = system: MARK2
# [9] = system: MARK3
# [10] = system: MARK4
# 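Further: KINOMEscan kinase panel screen.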
SMILES,%Inh [1],%Inh [2],%Inh [3],%Inh [4],%Inh [5],%Inh [6],%Inh [7],%Inh [8],%Inh [9],%Inh [10]
Cc1ccc(NC(=O)Nc2ccccc2)cc1-c1ccc(C(=O)Nc2ccncc2)cc1 [GSK1398471],0%,2%,1%,0%,1%,0%,0%,1%,45%,0%
CN1c2ccc(-c3ccc(C(N)=O)cc3)cc2-c2[nH]ncc2S1(=O)=O,1%,6%,29%,23%,0%,0%,14%,0%,0%,27%
CNc1nc(-c2ccc3c(N)n[nH]c3c2)cc(N2C[C@@H](C(=O)Nc3ccccc3)CC[C@H]2C)n1 [GSK2298859],0%,0%,6%,0%,0%,0%,0%,0%,0%,11%
CCn1c(-c2ccccc2)nc2cnccc21 [SB-733416],0%,9%,18%,8%,34%,0%,13%,0%,10%,26%
CNc1nc(-c2ccc3c(N)n[nH]c3c2)cc(N2C[C@@H](C(=O)NC3CCCCC3)OC[C@H]2C)n1 [GSK2375584],0%,0%,15%,9%,17%,2%,10%,0%,0%,18%
Cc1ccc(NC(=O)Nc2ccc(Cl)cc2)cc1-c1ccc(C(=O)Nc2ccncc2)cc1 [GSK1398472],0%,0%,5%,6%,19%,0%,0%,0%,0%,1%
FC(F)(F)c1ccccc1-c1cc(-c2c[nH]nc2-c2ccccn2)ccn1 [GW679396],0%,0%,10%,3%,0%,8%,0%,0%,0%,12%
O=C1NC(=O)C(c2ccc(Cl)cc2)=C1Nc1cccc(Cl)c1 [SB-317651],6%,1%,0%,0%,0%,0%,0%,13%,6%,0%
COc1ccc(CSc2nnc(-c3ccc4c(c3)CCO4)o2)cc1,0%,0%,0%,0%,0%,0%,0%,21%,0%,0%
Cn1cncc1C(=O)NC1CCN(c2ccnc(Nc3ccc(F)cc3)n2)C1 (stereo not shown) [GSK1379717],0%,0%,7%,30%,4%,0%,0%,0%,0%,0%
COC(=O)c1cccc(NC(=O)NC2CCN(c3ccnc(Nc4ccc(F)cc4)n3)C2)c1 (stereo not shown) [GSK1379725],0%,0%,1%,0%,15%,0%,0%,0%,42%,0%
CC(C)c1ccc(O)cc1Nc1ccnc2ccc(C(F)(F)F)cc12 [GW482059],0%,0%,26%,37%,16%,0%,0%,0%,0%,6%
COc1cccc(CNC(=O)NC2CCN(c3ccnc(Nc4ccc(F)cc4)n3)C2)c1 (stereo not shown) [GSK1379723],0%,8%,2%,1%,16%,0%,0%,0%,0%,0%
COc1ccc(Nc2nccc(N3CCC(NC(=O)C(C)c4ccc(Cl)cc4)CC3)n2)cc1 (stereo not shown) [GSK1379812],0%,0%,3%,0%,6%,0%,15%,19%,0%,22%
Nc1ncnc2occ(-c3ccc4c(c3)CCN4C(=O)Cc3cc(F)ccc3F)c12 [GSK2645446],0%,35%,0%,11%,11%,0%,0%,0%,0%,0%
O=C1NC(=O)C(c2ccc(Cl)cc2)=C1Nc1ccc(O)cc1 [SB-340867],0%,0%,0%,0%,8%,0%,0%,1%,20%,0%
c1ccc(-c2ccnc3[nH]ccc23)cc1 [SB-693578],32%,22%,0%,0%,26%,0%,100%,0%,0%,62%

SMILES,%Inh [1],%Inh [2],%Inh [3],%Inh [4],%Inh [5],%Inh [6],%Inh [7],%Inh [8],%Inh [9],%Inh [10]
COc1ccc(CSc2nnc(-c3ccc4nccn4c3)o2)cc1C(F)(F)F,37%,16%,7%,3%,33%,27%,10%,44%,0%,6%
COC(=O)C(NC(=O)NC1CCN(c2ccnc(Nc3ccc(F)cc3)n2)C1)c1ccccc1 (stereo not shown) [GSK1379712],0%,0%,1%,2%,18%,6%,0%,7%,1%,8%
Fc1ccc(-c2nc[nH]c2-c2ccncc2)cc1 [SB-217360],0%,2%,10%,0%,0%,0%,12%,4%,0%,30%
Cc1ccccc1Cn1ccn2c(=O)cc(N3CCOCC3)nc12 [GSK2269905],0%,0%,0%,0%,19%,0%,99.2%,0%,0%,96.6%
CNCc1ccc2nc(NC(=O)c3ccc(C(C)(C)C)cc3)cn2c1,22%,0%,0%,0%,0%,5%,0%,0%,9%,4%
CC(=O)c1cccc(NC(=O)NC2CCN(c3ccnc(Nc4ccc(F)cc4)n3)C2)c1 (stereo not shown) [GSK1379710],11%,8%,13%,16%,16%,0%,0%,0%,16%,0%
Cn1cncc1-c1cc2c(Nc3ccc(OCc4ccccc4)cc3)ncnc2cn1 [GW281179],0%,0%,1%,0%,24%,0%,0%,0%,0%,11%
COc1cccc(NC(=O)Nc2ccc(C)c(-c3ccc(C(=O)Nc4ccncc4)cc3)c2)c1 [GSK1398474],0%,0%,24%,16%,5%,0%,94.1%,18%,0%,20%
Fc1ccc(-c2nc3n(c2-c2ccncc2)CCS3)cc1 [GI98581],0%,0%,26%,11%,1%,0%,0%,0%,0%,12%
O=c1cc(N2CCOCC2)nc2n(Cc3cccc(Cl)c3Cl)c3ccccc3n12 [GSK2299009],0%,0%,0%,0%,32%,0%,7%,0%,0%,23%
O=C(Nc1n[nH]c2cc(-c3ccsc3)ccc12)C1CC1 [SB-732932],25%,0%,18%,2%,0%,24%,0%,24%,0%,12%
NS(=O)(=O)c1cccc(N/C=C2\C(=O)Nc3ccc(S(=O)(=O)Cc4c(Cl)cccc4Cl)cc32)c1 [GSK398099],0%,19%,28%,0%,20%,0%,0%,0%,0%,0%
CCCCc1nn2ncccc2c1-c1ccnc(NC2CC2)n1 [GW684374],0%,0%,0%,0%,0%,0%,0%,0%,0%,0%
Cc1ccc(-c2nc(Nc3ccncc3)c3ccccc3n2)s1 [GSK189015],0%,19%,23%,15%,25%,0%,7%,0%,22%,13%
CS(=O)(=O)CCNCc1nc(-c2ccc3ncnc(Nc4ccc5c(cnn5Cc5ccccc5)c4)c3c2)cs1.Cl.Cl [GW569716],0%,9%,0%,0%,19%,0%,0%,0%,0%,0%
Cc1c(Cn2c(C)c(C)n3c(=O)cc(N4CCOCC4)nc23)cccc1C(F)(F)F [GSK2328680],0%,0%,0%,0%,16%,0%,0%,0%,19%,0%
CC(=O)c1c(C)c2cnc(Nc3ccn(C)n3)nc2n(C2CCCC2)c1=O,0%,24%,0%,0%,0%,0%,0%,0%,12%,0%
